Measured values reported in PubChem BioAssay (Tox21).
Values joined by “and” are separate entries in the source; they are usually repeats but may differ in a detail not shown here. Equal values may be shown once. Records with an inconclusive call do not appear. Where a call stands in place of a potency, no number is given. Active and inactive are the calls of the source. Unless noted, the call rests on the fitted dose curve; in most records, active means well fitted curve in the direction sought with a large enough effect in the repeat runs; inconclusive means weak or mixed curves; inactive means no such curve, though single readings can be large; an effect the other way counts as inactive or inconclusive.

Assays:
[1] = qHTS assay to identify small molecule antagonists of the retinoid-related orphan receptor gamma (ROR-gamma) signaling pathway - cell viability counter screen (AID 1159520); details: Tet-on RORgamma CHO cells viability, ATP luminescence, 16 h; series mostly up to 92.4 µM; further: nearly all actives have a fitted effect of over 50% in size; further: potency means the concentration at half of the fitted maximal effect
Procedure, shortened: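 Tet-on ROR gamma CHO cells were given compounds for 2 hr, then doxycycline hyclate at 1 uM final, and incubated 16 hr at 37 C. Viability was measured as ATP content by CellTiter-Glo luminescence.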

[2] = molecular target: Nuclear receptor ROR-gamma (Homo sapiens) (UniProt P51449); assay: qHTS assay to identify small molecule antagonists of the retinoid-related orphan receptor gamma (ROR-gamma) signaling pathway (AID 1159521; further: nearly all actives have a fitted effect of over 50% in size; further: potency means the concentration at half of the fitted maximal effect); details: Tet-on RORgamma CHO cells, RORE-luciferase, 16 h; series mostly up to 92.4 µM
Procedure, shortened: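 CHO cells expressing RORγ under a TET-on promoter, luciferase under RORE control. Dox 1 uM final, 16 h; compounds added 2 h prior. Luminescence decrease measured.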

[3] = qHTS assay to identify small molecule agonists of the AP-1 signaling pathway (AID 1159526; calls by dose curve); details: ME-180 AP-1-bla reporter, beta-lactamase FRET ratio, 5 h; series mostly up to 76.8 µM
[4] = qHTS assay to identify small molecule agonists of the RXR signaling pathway - cell viability counter screen (AID 1159529); details: RXR-alpha-bla HEK293T viability, CellTiter-Glo, 16 h; series mostly up to 76.8 µM; further: nearly all actives have a fitted effect of over 50% in size; further: potency means the concentration at half of the fitted maximal effect
Procedure, shortened: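 Same-well viability check after the LiveBLAzer FRET read: CellTiter-Glo added, luminescence measured after 30 min at room temperature. Reporter HEK 293T cells had been treated with compounds for 16 hr following a 5 hr preincubation.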

[5] = qHTS assay to identify small molecule antagonists of the retinoid acid receptor (RAR) signaling pathway - cell viability counter screen (AID 1159551); details: C3RL4 cells viability, ATP luminescence (CellTiter-Glo), 6 h; series mostly up to 92.4 µM; further: nearly all actives have a fitted effect of over 35% in size
Procedure, shortened: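 Measured by luminescent ATP detection, viability reflects C3RL4 cells treated 6 h at 37 C with test chemicals in the presence of 1 uM (final) retinol.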

[6] = qHTS assay to identify small molecule antagonists of the estrogen related receptor (ERR) signaling pathway from Tox21 library - cell viability counter screen (AID 1224834); details: ERR reporter cells viability, CellTiter-Fluor, 17.5 h; series mostly up to 92.4 µM; further: nearly all actives have a fitted effect of over 30% in size; further: potency means the concentration at half of the fitted maximal effect
Procedure, shortened: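 Seeded ERR cells were rested 6 h at 37 C/5% CO2 before compounds, positive and negative controls or DMSO were added. Incubation continued for 17.5 h, and viability was then quantified by CellTiter-Fluor fluorescence.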

[7] = molecular target: Luciferin 4-monooxygenase (Photinus pyralis) (UniProt P08659); assay: qHTS assay to identify small molecule inhibitors of firefly luciferase (AID 1224835); further: nearly all actives have a fitted effect of over 25% in size; further: potency means the concentration at half of the fitted maximal effect; details: purified P. pyralis luciferase, luminescence inhibition; series mostly up to 115 µM
Luciferin 4-monooxygenase (Photinus pyralis), sequence (P08659 whole entry, looked up): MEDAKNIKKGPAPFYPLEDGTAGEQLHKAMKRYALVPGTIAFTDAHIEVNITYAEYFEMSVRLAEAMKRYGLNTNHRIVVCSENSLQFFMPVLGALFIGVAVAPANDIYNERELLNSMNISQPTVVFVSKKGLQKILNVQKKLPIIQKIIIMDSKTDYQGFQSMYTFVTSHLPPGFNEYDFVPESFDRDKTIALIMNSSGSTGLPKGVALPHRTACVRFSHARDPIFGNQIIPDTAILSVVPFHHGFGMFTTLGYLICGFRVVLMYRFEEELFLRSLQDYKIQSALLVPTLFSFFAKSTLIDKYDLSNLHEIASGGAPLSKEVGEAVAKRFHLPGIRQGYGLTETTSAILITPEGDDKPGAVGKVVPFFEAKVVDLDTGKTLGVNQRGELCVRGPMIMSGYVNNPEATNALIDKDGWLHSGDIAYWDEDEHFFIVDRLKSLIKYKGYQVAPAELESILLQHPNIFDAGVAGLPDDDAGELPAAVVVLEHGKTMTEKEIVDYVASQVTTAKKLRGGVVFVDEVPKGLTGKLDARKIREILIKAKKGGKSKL
Procedure, shortened: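 Biochemical qHTS: compounds run as interplate titrations against purified firefly enzyme, with D-luciferin and ATP each at its KM concentration. Light output recorded by CCD imaging.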

[8] = qHTS assay to identify small molecule agonists of the AP-1 signaling pathway - cell viability counter screen (AID 1159525; calls by dose curve; further: nearly all actives have a fitted effect of over 55% in size; further: potency means the concentration at half of the fitted maximal effect); details: ME-180 (cervical carcinoma) AP-1-bla cells viability, ATP luminescence, 5 h; series mostly up to 76.8 µM
Procedure, shortened: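 Same-well cytotoxicity counter screen of the Tox21 10K library in ME-180 cells. The readout is ATP-dependent luminescence after 5 h compound treatment. Data are normalised to DMSO and tetra n-octyl ammonium bromide controls.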

[9] = qHTS assay to identify small molecule antagonists of the retinoic acid receptor (RAR) signaling pathway (AID 1159552; further: nearly all actives have a fitted effect of over 50% in size; further: potency means the concentration at half of the fitted maximal effect); details: C3RL4 RARE luciferase reporter, retinol-stimulated, 6 h; series mostly up to 92.4 µM
Procedure, shortened: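 Readout: luciferase luminescence, 30 min post-reagent at RT. Setup: C3RL4 RARE reporter cells, compounds plus retinol 1 uM final, 6 hr incubation at 37 C and 5% CO2.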

[10] = qHTS assay to identify small molecule antagonists of the estrogen related receptor (ERR) signaling pathway - cell viability counter screen (AID 1224818); details: ERR reporter cell line viability counter screen; series mostly up to 92.2 µM;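 further: viability measured after 17.5 h of compound exposure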
Procedure, shortened: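 Compounds dissolved in DMSO were applied to ERR cells seeded at 2,000 per well 6 h earlier. Cell viability followed 17.5 h later via 30-min CellTiter-Fluor fluorescence.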

[11] = qHTS assay to identify small molecule antagonists of the estrogen related receptor (ERR) signaling pathway (AID 1224819); details: ERR reporter cell line, luciferase inhibition; series mostly up to 92.2 µM
Procedure, shortened: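 Compounds dissolved in DMSO were pin-transferred onto ERR cells that had been plated 6 h earlier, and cells were then incubated 18 h at 37 C; signal was luciferase luminescence via One-Glo.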

[12] = qHTS assay to identify small molecule agonists of the estrogen related receptor (ERR) signaling pathway (AID 1224820); details: ERR reporter cell line, luciferase agonist mode; series mostly up to 92.2 µM
Procedure, shortened: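 An ERR cell line provided by NTP was seeded at 2,000 cells per well and allowed to settle for 6 h before compounds in DMSO were added. After 18 h at 37 C, luciferase activity was measured by One-Glo luminescence.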

[13] = test system: estrogen-related receptor alpha (ERRalpha) with PGC-1alpha coactivator, human; assay: qHTS assay to identify small molecule antagonists of the estrogen related receptor signaling pathway with the pleiotropic PPARgamma coactivator (PGC) (AID 1224821; calls by dose curve); details: ERR/PGC reporter cell line, luciferase, antagonist mode; series mostly up to 92.2 µM
Procedure, shortened: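 A PGC/ERR cell line supplied by NTP is seeded, allowed 6 h at 37 C, and treated with test compounds in DMSO for 18 h. Signal is then measured as luciferase luminescence using One-Glo.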

[14] = qHTS assay to identify small molecule agonists of the estrogen related receptor signaling pathway with the pleiotropic PPARgamma coactivator (PGC) (AID 1224823); details: ERR/PGC reporter cell line, luciferase agonist mode; series mostly up to 92.2 µM
Procedure, shortened: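 Compounds dissolved in DMSO are added by pin tool to PGC/ERR cells that have settled for 6 h, and incubation continues 18 h at 37 C. Reporter output is measured as One-Glo luminescence.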

[15] = molecular target: Retinoic acid receptor RXR-alpha (Homo sapiens) (UniProt P19793); assay: qHTS assay to identify small molecule agonists of the RXR signaling pathway (AID 1159527; calls by dose curve; further: nearly all actives have a fitted effect of over 35% in size); details: HEK293T RXRa-UAS-bla, beta-lactamase ratio, 16 h; series mostly up to 76.8 µM
Retinoic acid receptor RXR-alpha (Homo sapiens), sequence (P19793 whole entry, looked up): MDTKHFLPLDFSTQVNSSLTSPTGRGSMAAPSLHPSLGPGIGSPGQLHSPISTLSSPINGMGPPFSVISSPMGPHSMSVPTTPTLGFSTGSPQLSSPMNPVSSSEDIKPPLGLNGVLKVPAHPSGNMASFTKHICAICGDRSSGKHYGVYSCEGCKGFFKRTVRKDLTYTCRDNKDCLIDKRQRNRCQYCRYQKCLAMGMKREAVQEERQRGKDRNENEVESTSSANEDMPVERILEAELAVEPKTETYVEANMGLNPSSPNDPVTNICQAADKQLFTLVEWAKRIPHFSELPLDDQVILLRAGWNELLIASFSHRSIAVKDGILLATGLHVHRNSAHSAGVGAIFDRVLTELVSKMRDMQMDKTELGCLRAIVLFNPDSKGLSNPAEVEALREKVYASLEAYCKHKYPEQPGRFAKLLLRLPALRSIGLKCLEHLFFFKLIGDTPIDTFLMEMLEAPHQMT
Procedure, shortened: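 Beta-lactamase reporter assay, agonist format. Engineered HEK 293T line, charcoal-stripped FBS at 2%, overnight (16 hr) exposure, fluorescence at 460 and 530 nm after 405 nm excitation.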

In the case of `O=C/C(Cl)=C(/Cl)C(=O)O`, the Potency [1] is reported as 48.5 µM (active) and 34.4 µM (active), the Potency [2] is reported as 13.7 µM (active) and 21.7 µM (active) and the Potency [3] is reported as “inactive”. The Potency [4] was “inactive”, the Potency [5] was “inactive” and the Potency [6] was “inactive”. For the same molecule, the Potency [7] was “inactive”.

With `CNC(C)Cc1ccc2c(c1)OCO2` (centres undefined) the Potency [1] was “inactive”, the Potency [2] was “inactive” and the Potency [8] was “inactive”. For the same molecule, the Potency [5] was “inactive”, the Potency [9] was “inactive” and the Potency [6] was “inactive”. For the same molecule, the Potency [7] was “inactive”.

For `O=C(CCCN1CCC2(CC1)C(=O)NCN2c1ccccc1)c1ccc(F)cc1`, the Potency [1] was “inactive”, the Potency [2] was “inactive” and the Potency [8] was “inactive”. The Potency [4] was “inactive”, the outcome [10] was “inactive” and the Potency [11] was “inactive”. For the same molecule, the outcome [12] was “inactive”, the Potency [13] was “inactive” and the outcome [14] was “inactive”. The Potency [6] was “inactive” and the Potency [7] was “inactive”.

For `C[CH2][Hg][N]1C(=O)C2C(C1=O)C1(Cl)C(Cl)=C(Cl)C2(Cl)C1(Cl)Cl` (centres undefined), the Potency [1] was 3.66 µM (active), the Potency [2] was 2.31 µM (active) and the Potency [8] was 6.57 µM (active). For the same molecule, the Potency [4] was 4.14 µM (active), the Potency [9] was 11.6 µM (active) and the Potency [6] was 13 µM (active). For the same molecule, the Potency [7] was 5.35 µM (active).

For `Cc1ccc(C(=O)Cl)cc1`, the Potency [1] was “inactive”, the Potency [2] was “inactive” and the Potency [8] was “inactive”. For the same molecule, the outcome [15] was “inactive”, the Potency [4] was “inactive” and the Potency [5] was “inactive”. The Potency [9] was “inactive” and the Potency [6] was “inactive”.

With `ClC(Cl)=C(c1ccc(Cl)cc1)c1ccc(Cl)cc1` the Potency [1] was “inactive”, the Potency [2] was 62.6 µM (active) and the Potency [8] was 44.7 µM (active). The Potency [4] was 56.3 µM (active) and 43.6 µM (active), the Potency [5] was “inactive” and the Potency [9] was “inactive”. The Potency [6] was “inactive” and the Potency [7] was “inactive”.

For `COc1ccc(OC)c(C=O)c1`, the Potency [1] was “inactive”, the Potency [2] was “inactive” and the Potency [8] was “inactive”. The outcome [15] was “inactive”, the Potency [4] was “inactive” and the Potency [5] was “inactive”. For the same molecule, the Potency [9] was “inactive”, the Potency [6] was “inactive” and the Potency [7] was “inactive”.

With `CC(O)C#N` (centres undefined) the Potency [1] was “inactive”, the Potency [2] was “inactive” and the Potency [8] was “inactive”. For the same molecule, the outcome [15] was “inactive”, the Potency [4] was “inactive” and the Potency [5] was “inactive”. The Potency [9] was “inactive”, the Potency [6] was “inactive” and the Potency [7] was “inactive”.

With `CCc1cc(C)cc(CC)c1-c1c(OC(=O)C(C)(C)C)n2n(c1=O)CCOCC2` the Potency [1] was “inactive”, the Potency [2] was “inactive” and the Potency [8] was “inactive”. The outcome [15] was “inactive”, the Potency [4] was “inactive” and the Potency [5] was “inactive”. The Potency [7] was “inactive”.

In the case of `C=COCCCl`, the Potency [1] is reported as “inactive”, the Potency [2] is reported as “inactive” and the Potency [3] is reported as “inactive”. For the same molecule, the outcome [15] was “inactive”, the Potency [4] was “inactive” and the Potency [5] was “inactive”. For the same molecule, the Potency [6] was “inactive” and the Potency [7] was “inactive”.

In the case of `O=C1c2ccccc2C(=O)C1C(=O)C(c1ccccc1)c1ccc(Cl)cc1` (centres undefined), the Potency [1] is reported as 30.6 µM (active), the Potency [2] is reported as 5.45 µM (active) and the Potency [8] is reported as “inactive”. The Potency [5] was “inactive”, the Potency [9] was “inactive” and the Potency [7] was “inactive”.

With `CC(=O)c1cc(C(C)(C)C)cc2c1CCC2(C)C` the Potency [1] was “inactive”, the Potency [2] was “inactive” and the Potency [8] was “inactive”. The Potency [4] was “inactive”, the Potency [5] was “inactive” and the Potency [6] was “inactive”. For the same molecule, the Potency [7] was “inactive”.
